Hits are enriched below; roughly 4% of the tested compounds scored in any of these assays.
GDH-TPI counter-1: counter-screen for M. tuberculosis FBA inhibitors: GDH-TPI coupled enzymes | GDH-TPI coupled enzyme counterscreen, NADH absorbance | inhibition, % at 4.8 µM | actives 1.2% (n = 360,000) | AID 588335; in the data active = inhibition above about 30%
Rv3671c protease: inhibitors of M. tuberculosis serine protease Rv3671c. actives 0.048% (n = 320,000). AID 2606. P9WHR9. inhibition, % at 5.96 µM; in the data active = inhibition above about 38%;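 also: extracellular domain of Rv3671c used as enzyme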
Mtb FBA inh: inhibitors of M. tuberculosis fructose-bisphosphate aldolase; P9WQA3; purified M. tuberculosis FBA, fluorescence read-out; inhibition, % at 1 µM; actives 2.3% (n = 360,000); AID 588726
Target sequence (P9WQA3 whole entry, looked up): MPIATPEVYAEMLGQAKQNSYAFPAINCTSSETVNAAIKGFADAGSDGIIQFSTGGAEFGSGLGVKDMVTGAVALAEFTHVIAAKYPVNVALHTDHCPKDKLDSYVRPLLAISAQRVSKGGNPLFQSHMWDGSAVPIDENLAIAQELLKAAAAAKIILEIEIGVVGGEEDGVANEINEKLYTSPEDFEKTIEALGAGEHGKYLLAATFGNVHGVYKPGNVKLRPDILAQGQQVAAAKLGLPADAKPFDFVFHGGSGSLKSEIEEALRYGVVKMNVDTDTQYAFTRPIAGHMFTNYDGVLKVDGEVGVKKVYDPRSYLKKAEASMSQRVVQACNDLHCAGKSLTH
Mtb bLac sens: beta-lactam sensitization of Mtb H37Rv; AID 434955; actives 0.27% (n = 330,000); M. tuberculosis H37Rv growth with meropenem, percent inhibition; inhibition, % at 25 µM; call rule not given here;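 also: growth measured after seven days incubation then overnight dye step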
Mtb UGM inh: Mtb UDP-galactopyranose mutase inhibition. inhibition, % at 10 µM. purified UGM, fluorescence polarization probe displacement. actives 0.06% (n = 320,000). AID 504406; in the data active = inhibition above about 10%, passing the limit was not always enough; inconclusive = no clear call, values can overlap the other calls
RecA splice inh: Mtb RecA intein splicing inhibition | actives 0.75% (n = 290,000) | inhibition, % (concentration not given with the values) | P9WHJ3 | cell-free RecA intein splicing, fluorescence; in the data active = inhibition above about 30%; inconclusive = no clear call, values can overlap the other calls
Mtb FBA confirm: confirmation of M. tuberculosis fructose-bisphosphate aldolase inhibitors. shares compounds with Mtb FBA inh. purified M. tuberculosis FBA, fluorescence read-out. inhibition, % at 1 µM. actives 78% (n = 5,600)
GDH-TPI counter-2: counter-screen for M. tuberculosis FBA inhibitors: GDH-TPI coupled enzyme inhibition; shares compounds with Mtb FBA inh; GDH-TPI coupled enzyme counterscreen, fluorescence; inhibition, % at 1 µM; actives 81% (n = 5,600); AID 652141; in the data active = inhibition above about 10%
Hits are given with their value; – = inactive; ? = inconclusive; · = no result shown; + = active, no number. Rule as the data show it, unless noted: active = inhibition above about 27%; inactive = the rest.

SMILES	GDH-TPI counter-1	Rv3671c protease	Mtb FBA inh	Mtb bLac sens	Mtb UGM inh	RecA splice inh	Mtb FBA confirm	GDH-TPI counter-2
COc1ccc2nc3n(c(=O)c2c1)-c1ccc(Cl)cc1C(=O)NC3Cc1ccc(O)cc1 (stereo not given)	–	·	–	·	·	·	·	·
COc1ccc2c(c1)cc(C(=O)N[C@@H](CCSC)C(=O)N1CCC[C@H]1C(=O)O)n2C	–	–	111	–	–	·	–	–
OC(c1ccc(F)c(F)c1)c1nc(-c2ccc(F)c(Cl)c2)cs1 (stereo not given)	–	·	–	·	·	·	·	·
COc1cc(C#Cc2c(-c3ccccc3OC)oc3ccccc23)cc(OC)c1	–	–	34.4	–	–	·	–	–
COc1ccc(NC(=O)CSc2nc3c(cc2C#N)CN(C)CC3)cc1	–	–	–	–	–	–	·	·
CCOC(=O)Nc1nnc(Cc2ccc(Cl)c(Cl)c2)s1	–	–	103	–	–	–	63	47
Fc1cccc2sc(Nc3nc4ccccc4s3)nc12	–	–	32	–	–	–	193	134
COc1ccc2c(c1)cc(C(=O)N[C@H](C(=O)N1CCC[C@H]1C(=O)O)C(C)C)n2C	–	–	106	–	–	–	159	113
Fc1ccc(-c2nc(-c3cccs3)[nH]c2-c2ccc(F)cc2)cc1	–	–	50	–	–	–	+	+
C=CCOc1c2ccc(C(=O)NCc3ccc(C)cc3)cc2nn1C	–	–	–	–	–	–	·	·
O=C(NCCO)c1nc(C(=O)c2ccccc2)c2ccccc2n1	–	–	–	–	–	·	·	·
Cc1cccc2nc(=S)n(C(=O)c3ccco3)n12	–	–	–	–	–	–	·	·
COc1ccc2c(c1)c1ncn(CCN3CCCCC3)c(=O)c1n2C	–	–	100	–	–	–	107	88
CC1Nc2ccccc2C(=O)N1NC(=O)c1ccc(Br)cc1 (stereo not given)	–	–	–	–	–	–	·	·
Cc1ccc(C(=O)c2ccccc2C(=O)Nc2ccccc2)cc1	–	–	–	–	–	–	·	·
COC(=O)C1=C(C)NC2=C(C(=O)CC(C)(C)C2)C1c1cn(Cc2ccc(Br)cc2)nc1-c1ccccc1 (stereo not given)	–	–	–	–	–	–	·	·
CSCC[C@H](NC(=O)OC(C)(C)C)C(=O)N/N=C/c1cccc2cccnc12	–	–	–	–	–	–	·	·
O=C(CNc1cc(S(=O)(=O)N2CCOCC2)ccc1N1CCCC1)Nc1ccc(Cl)cc1	–	·	–	·	·	·	·	·
Cc1ncc([N+](=O)[O-])n1S(=O)(=O)c1cc(Br)ccc1Br	–	–	–	–	–	–	·	·
O=C(NC1=NCCS1)c1cc(-c2cccs2)nc2ccccc12	–	–	44	–	–	–	87	63
CCOC(=O)c1ccc2ncc(C(=O)OCC)c(NCc3ccco3)c2c1	–	–	62.5	–	–	–	–	–
CC(C)CCN(CCC(C)C)C(=O)Cc1c(O)c2ccccc2[nH]c1=O	–	–	–	–	–	–	·	·
c1ccc(-n2cnnc2SCc2cn3cccnc3n2)cc1	–	–	103	–	–	–	102	76
CCc1ccc2nc(N=C(N)N)nc(C)c2c1	–	–	40.0	–	–	–	177.3	133.0
Nn1c(SCC(=O)Nc2nnc(-c3ccccc3)o2)nnc1C1CC1	–	–	45	–	–	–	–	–
SMILES	GDH-TPI counter-1	Rv3671c protease	Mtb FBA inh	Mtb bLac sens	Mtb UGM inh	RecA splice inh	Mtb FBA confirm	GDH-TPI counter-2
O=C(Nc1nc2c(s1)CN(Cc1ccccc1)CC2)C1CCC1	–	–	–	–	–	–	·	·
CCC(NC(=O)c1ccccc1O)c1ccccc1 (stereo not given)	–	–	43.1	–	–	–	168.0	119.5
COc1ccccc1C(=O)NNC(=O)c1ccc(Br)o1	–	–	–	–	–	–	·	·
COc1ccc(OC)c(/C=N/NC(=O)CC(=O)NCc2ccccc2)c1	–	–	29	–	–	–	111	103
Cc1cc(NC(=O)CCC(=O)N(Cc2cccs2)C(C)(C)C(=O)NC2CCCCC2)no1	–	–	–	–	–	–	·	·
CCCOc1ccc(/C=C/C(=O)OCC(=O)N(C)c2c(N)n(Cc3ccccc3)c(=O)[nH]c2=O)cc1OCC	–	–	–	–	–	·	·	·
COc1ccccc1[C@H]1C(c2cccc(C)c2)=NN(c2ccccc2)[C@@H]1CO	–	·	44	·	·	·	108	114
CCOC(=O)C1CCN(S(=O)(=O)c2ccc3c4c(cccc24)C(=O)N3)CC1	–	–	41	–	–	–	+	+
CN1C(=O)c2ccccc2N(C)C1c1cccs1 (stereo not given)	–	–	36	–	–	–	200	136
N#Cc1nc(Cc2ccccc2)oc1N1CCCC1	–	–	–	–	–	–	·	·
Nc1c(C(=O)CCC(=O)O)oc2ccc(Cl)cc12	–	–	–	–	–	–	·	·
CCOc1c2ccc(C(=O)NCCc3ccc(C)cc3)cc2nn1CC	–	–	51	–	–	–	121	105
Cc1ccc(CNC(=O)CN(C(=O)C2(C)CC(=O)N=C3C=CC=CN32)c2ccccc2)cc1 (stereo not given)	–	–	73.7	–	–	–	–	–
CN(C)c1oc(-c2ccc(OCc3ccccc3)cc2)nc1C#N	–	–	109.5	–	–	–	–	–
COc1ccc(-c2nc3cc(C)ccn3c2NCC2CCCO2)cc1OC (stereo not given)	–	–	–	–	–	–	·	·
CC12CCC(C(=O)N(NC(=O)c3cc(Cl)ccc3O)C1=O)C2(C)C (stereo not given)	–	–	44	–	–	–	–	–
CCCNC(=O)C1(C)CCCN(Cc2ccc(-n3ccnc3)cc2)C1 (stereo not given)	–	·	–	·	·	·	·	·
CC(C)C1C(=O)N(Cc2cn(CC3CCCCC3)nn2)CCS(=O)(=O)N1Cc1ccc(-c2ccncc2)cc1 (stereo not given)	–	·	–	·	·	·	·	·
O=c1c(-c2ccc(Br)cc2)coc2c(CN3CCCCC3)c(O)ccc12	–	·	31	·	·	–	–	–
COC(=O)c1cc(=O)c2cccc(OC)c2[nH]1	–	–	43	–	–	–	+	+
COc1ccc2c(C)cc(=O)oc2c1	–	·	55	·	·	·	91	61
CC[C@@H]1[C@H]2CCCC(=O)N3CC[C@@H](C[C@@H]1OC(=O)Nc1ccccc1)[C@@H]23	–	–	–	–	–	–	·	·
CC(C)(C)c1cc(C(F)(F)F)n2ncc(-c3ccccc3)c2n1	–	–	–	–	–	–	·	·
CCOC(=O)N1CCN(C(=O)COC(=O)c2oc3ccc(OC)cc3c2C)CC1	–	–	48	–	–	–	+	+
CCOC(=O)c1cn2nc(Oc3ccc(C(=O)OC)cc3)ccc2n1	–	–	100	–	–	–	+	+
CCCN(C(=O)CSCc1ccc(C)cc1)c1c(N)n(Cc2ccccc2)c(=O)[nH]c1=O	–	·	–	·	·	·	·	·
CCOC(=O)c1oc2nc3c(cc2c1N)COC(C)(C)C3	–	–	45.5	–	–	–	–	16.6

Compound activity as filed in PubChem.
